# Measured values taken from article PMC7862700, “An all-to-all approach to the identification of sequence-specific readers for epigenetic DNA modifications on cytosine”.
# How the values were obtained:
# Assay in all cases: DAPPL (digital affinity profiling via proximity ligation, sequencing); 10 mM Tris-HCl pH 7.5, 50 mM NaCl, 1 mM DTT, 4% glycerol, room temperature, 30 min; GST-TFs on glutathione beads, 16-mer random dsDNA library, 0.1% formaldehyde crosslink after washing; high values mean tight binding
# FEV = target: T1, FEV (Homo sapiens, UniProt Q99581 1-238); conditions: protein: recombinant; tags: N-terminal GST; dsDNA, one strand shown
# T1 sequence: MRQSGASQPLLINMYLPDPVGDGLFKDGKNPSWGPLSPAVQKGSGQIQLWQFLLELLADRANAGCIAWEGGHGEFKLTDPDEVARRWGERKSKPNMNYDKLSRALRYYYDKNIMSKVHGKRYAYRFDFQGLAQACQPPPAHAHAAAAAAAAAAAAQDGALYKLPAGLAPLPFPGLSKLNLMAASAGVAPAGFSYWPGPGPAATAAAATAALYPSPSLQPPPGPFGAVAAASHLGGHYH
# Outline: (§1)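 Human transcription factors were made in yeast as GST fusions, captured on glutathione beads and barcoded with DNA. With a tag-only sample included, the pool was incubated with 200 nmole of a random double-stranded 16-mer DNA library in Tris/NaCl/DTT/glycerol buffer at room temperature for 30 min, then crosslinked with 0.1% formaldehyde after washing, ligated by proximity, amplified and sequenced. For binding signal, each hexamer's read frequency for a factor is divided by its frequency for the tag-only sample.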
# ETV5 = ETV5 (Homo sapiens, UniProt P41161 1-510); conditions: protein: recombinant; tags: N-terminal GST; dsDNA, one strand shown
# Outline: as §1
# HSF1 = HSF1 (Homo sapiens, UniProt Q00613 1-529); conditions: protein: recombinant; tags: N-terminal GST; chain copies: 3; dsDNA, one strand shown
# Outline: as §1
# SPIC = target: T2, SPIC (Homo sapiens, UniProt Q8N5J4 1-248); conditions: protein: recombinant; tags: N-terminal GST; dsDNA, one strand shown
# T2 sequence: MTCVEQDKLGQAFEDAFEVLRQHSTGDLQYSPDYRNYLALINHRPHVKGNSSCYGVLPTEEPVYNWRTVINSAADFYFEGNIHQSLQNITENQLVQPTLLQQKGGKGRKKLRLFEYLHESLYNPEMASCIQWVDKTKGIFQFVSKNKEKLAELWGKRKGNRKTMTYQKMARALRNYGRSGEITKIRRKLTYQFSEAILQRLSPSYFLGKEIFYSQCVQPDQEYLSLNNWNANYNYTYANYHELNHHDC
# Outline: as §1
# ELF4 = ELF4 (Homo sapiens, UniProt Q99607 1-663); conditions: protein: recombinant; tags: N-terminal GST; dsDNA, one strand shown
# Outline: as §1
# ELK4 = target: T3, ELK4 (Homo sapiens, UniProt P28324-2 1-405); conditions: protein: recombinant; tags: N-terminal GST; dsDNA, one strand shown
# T3 sequence: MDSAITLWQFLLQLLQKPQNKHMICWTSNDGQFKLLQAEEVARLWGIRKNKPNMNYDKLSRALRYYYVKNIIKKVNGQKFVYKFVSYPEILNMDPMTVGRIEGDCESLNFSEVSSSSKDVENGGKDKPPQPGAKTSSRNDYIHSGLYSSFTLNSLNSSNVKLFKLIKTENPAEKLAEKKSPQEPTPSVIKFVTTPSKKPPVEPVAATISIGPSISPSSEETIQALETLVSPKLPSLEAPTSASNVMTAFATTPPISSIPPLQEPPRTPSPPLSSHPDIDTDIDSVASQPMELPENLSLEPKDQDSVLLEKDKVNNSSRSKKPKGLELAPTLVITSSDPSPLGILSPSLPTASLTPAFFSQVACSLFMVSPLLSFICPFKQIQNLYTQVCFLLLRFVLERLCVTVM
# Outline: as §1
# ETV2 = target: T4, ETV2 (Homo sapiens, UniProt O00321 1-342); conditions: protein: recombinant; tags: N-terminal GST; dsDNA, one strand shown
# T4 sequence: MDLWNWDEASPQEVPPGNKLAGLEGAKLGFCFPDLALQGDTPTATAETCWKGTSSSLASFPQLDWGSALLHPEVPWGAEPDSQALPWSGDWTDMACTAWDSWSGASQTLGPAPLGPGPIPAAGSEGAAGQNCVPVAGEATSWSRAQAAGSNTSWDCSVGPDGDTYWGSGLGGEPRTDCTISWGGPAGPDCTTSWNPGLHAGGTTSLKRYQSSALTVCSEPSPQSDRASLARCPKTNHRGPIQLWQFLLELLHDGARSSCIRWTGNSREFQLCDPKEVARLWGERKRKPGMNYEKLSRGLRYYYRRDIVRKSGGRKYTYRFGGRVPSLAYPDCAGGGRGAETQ
# Outline: as §1
# ELF3 = target: T5, ELF3 (Homo sapiens, UniProt P78545 1-371); conditions: protein: recombinant; tags: N-terminal GST; dsDNA, one strand shown
# T5 sequence: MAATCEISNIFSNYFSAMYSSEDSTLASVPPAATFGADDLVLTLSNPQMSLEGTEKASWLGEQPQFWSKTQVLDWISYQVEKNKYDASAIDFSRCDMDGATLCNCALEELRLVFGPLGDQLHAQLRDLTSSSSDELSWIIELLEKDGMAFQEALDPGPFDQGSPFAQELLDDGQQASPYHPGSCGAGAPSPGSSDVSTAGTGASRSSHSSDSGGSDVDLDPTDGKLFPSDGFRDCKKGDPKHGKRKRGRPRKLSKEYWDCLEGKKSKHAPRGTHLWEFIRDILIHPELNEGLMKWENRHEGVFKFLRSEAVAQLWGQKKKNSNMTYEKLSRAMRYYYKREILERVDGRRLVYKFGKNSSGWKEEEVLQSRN
# Outline: as §1
# CRX = CRX (Homo sapiens, UniProt O43186 1-299); conditions: protein: recombinant; tags: N-terminal GST; dsDNA, one strand shown
# Outline: as §1
# ETV1 = ETV1 (Homo sapiens, UniProt P50549 1-477); conditions: protein: recombinant; tags: N-terminal GST; dsDNA, one strand shown
# Outline: as §1
# Sequence of ETV1 (P50549 whole entry): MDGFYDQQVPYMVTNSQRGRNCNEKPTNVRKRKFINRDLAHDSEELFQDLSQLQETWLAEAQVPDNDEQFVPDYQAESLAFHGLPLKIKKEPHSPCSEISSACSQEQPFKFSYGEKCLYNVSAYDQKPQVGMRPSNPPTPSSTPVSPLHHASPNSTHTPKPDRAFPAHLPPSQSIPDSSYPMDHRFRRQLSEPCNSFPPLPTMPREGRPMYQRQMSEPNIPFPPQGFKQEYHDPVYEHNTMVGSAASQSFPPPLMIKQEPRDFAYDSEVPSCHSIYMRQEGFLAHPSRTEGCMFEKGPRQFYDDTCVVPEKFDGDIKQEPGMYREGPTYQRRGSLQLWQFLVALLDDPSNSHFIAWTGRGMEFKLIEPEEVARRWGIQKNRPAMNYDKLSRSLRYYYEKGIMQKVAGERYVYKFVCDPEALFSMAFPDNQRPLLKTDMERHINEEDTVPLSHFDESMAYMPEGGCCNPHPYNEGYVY
# Sequence of HSF1 (Q00613 whole entry): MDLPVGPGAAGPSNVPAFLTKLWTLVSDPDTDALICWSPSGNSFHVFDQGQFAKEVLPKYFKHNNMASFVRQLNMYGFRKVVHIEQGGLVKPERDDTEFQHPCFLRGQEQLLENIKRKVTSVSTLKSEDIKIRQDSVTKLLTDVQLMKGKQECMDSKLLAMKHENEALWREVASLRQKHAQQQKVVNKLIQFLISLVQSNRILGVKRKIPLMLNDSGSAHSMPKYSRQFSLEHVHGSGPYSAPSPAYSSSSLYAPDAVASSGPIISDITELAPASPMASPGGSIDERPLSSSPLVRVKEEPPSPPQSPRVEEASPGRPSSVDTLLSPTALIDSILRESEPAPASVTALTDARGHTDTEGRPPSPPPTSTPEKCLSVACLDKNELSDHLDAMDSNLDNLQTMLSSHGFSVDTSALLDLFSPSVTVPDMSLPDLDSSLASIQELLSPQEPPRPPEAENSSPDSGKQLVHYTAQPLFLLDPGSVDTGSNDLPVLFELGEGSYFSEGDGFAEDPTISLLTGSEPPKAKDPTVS
# Sequence of ETV5 (P41161 whole entry): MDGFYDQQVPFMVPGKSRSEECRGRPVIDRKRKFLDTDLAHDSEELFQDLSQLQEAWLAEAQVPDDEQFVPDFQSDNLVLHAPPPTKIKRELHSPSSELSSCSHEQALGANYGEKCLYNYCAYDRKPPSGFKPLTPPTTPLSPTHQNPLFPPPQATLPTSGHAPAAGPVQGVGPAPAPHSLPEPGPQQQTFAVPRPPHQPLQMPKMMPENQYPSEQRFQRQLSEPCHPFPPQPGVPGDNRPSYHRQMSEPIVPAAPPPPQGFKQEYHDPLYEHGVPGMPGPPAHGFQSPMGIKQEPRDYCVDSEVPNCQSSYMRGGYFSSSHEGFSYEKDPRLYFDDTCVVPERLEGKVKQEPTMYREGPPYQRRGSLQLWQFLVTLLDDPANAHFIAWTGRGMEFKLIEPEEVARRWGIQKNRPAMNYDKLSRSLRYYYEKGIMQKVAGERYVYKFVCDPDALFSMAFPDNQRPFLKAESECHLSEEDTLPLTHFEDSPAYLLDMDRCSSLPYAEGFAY
# Sequence of CRX (O43186 whole entry): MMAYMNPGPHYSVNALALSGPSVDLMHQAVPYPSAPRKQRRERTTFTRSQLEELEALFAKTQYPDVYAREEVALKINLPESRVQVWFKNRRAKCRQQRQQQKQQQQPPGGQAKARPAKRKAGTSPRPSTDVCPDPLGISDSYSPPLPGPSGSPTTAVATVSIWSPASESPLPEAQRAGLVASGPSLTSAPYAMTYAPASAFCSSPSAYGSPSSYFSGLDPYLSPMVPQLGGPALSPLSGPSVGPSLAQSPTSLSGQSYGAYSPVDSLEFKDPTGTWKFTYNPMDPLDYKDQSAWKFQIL
# Sequence of ELF4 (Q99607 whole entry): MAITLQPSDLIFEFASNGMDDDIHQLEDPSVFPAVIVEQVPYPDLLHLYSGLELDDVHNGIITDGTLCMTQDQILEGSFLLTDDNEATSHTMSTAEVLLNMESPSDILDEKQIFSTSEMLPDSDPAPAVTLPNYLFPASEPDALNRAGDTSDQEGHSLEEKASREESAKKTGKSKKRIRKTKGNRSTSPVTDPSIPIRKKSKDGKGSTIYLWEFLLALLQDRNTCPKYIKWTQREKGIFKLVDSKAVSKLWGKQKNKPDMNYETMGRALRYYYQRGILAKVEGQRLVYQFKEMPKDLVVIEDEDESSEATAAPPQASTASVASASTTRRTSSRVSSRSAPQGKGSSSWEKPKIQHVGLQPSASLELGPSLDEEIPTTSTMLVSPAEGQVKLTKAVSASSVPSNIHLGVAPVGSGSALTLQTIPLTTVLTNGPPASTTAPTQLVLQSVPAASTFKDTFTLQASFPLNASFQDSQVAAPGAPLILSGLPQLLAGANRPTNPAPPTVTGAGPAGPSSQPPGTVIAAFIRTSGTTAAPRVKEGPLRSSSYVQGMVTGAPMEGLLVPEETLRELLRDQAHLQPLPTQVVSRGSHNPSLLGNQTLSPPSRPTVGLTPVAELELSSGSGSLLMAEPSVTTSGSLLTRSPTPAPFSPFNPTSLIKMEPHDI
sequence,measurement,setting,value
TTATTT,binding signal,FEV,"1.41 fold enrichment (6-mer frequency, TF over GST control)"
same,binding signal,ETV5,"1.47 fold enrichment (6-mer frequency, TF over GST control)"
same,binding signal,HSF1,"1.64 fold enrichment (6-mer frequency, TF over GST control)"
same,binding signal,SPIC,"1.48 fold enrichment (6-mer frequency, TF over GST control)"
same,binding signal,ELF4,"1.32 fold enrichment (6-mer frequency, TF over GST control)"
same,binding signal,ELK4,"1.43 fold enrichment (6-mer frequency, TF over GST control)"
same,binding signal,ETV2,"1.26 fold enrichment (6-mer frequency, TF over GST control)"
same,binding signal,ELF3,"1.55 fold enrichment (6-mer frequency, TF over GST control)"
same,binding signal,CRX,"2.43 fold enrichment (6-mer frequency, TF over GST control)"
same,binding signal,ETV1,"1.52 fold enrichment (6-mer frequency, TF over GST control)"
